An excerpt weighted towards active compounds, which were near 0.55% of everything screened.
USP1-UAF1 inh: inhibitors of human USP1/UAF1 deubiquitinase; Potency, µM (highest dose often 57.1 µM), for the others: at the top dose activity change, negative = inhibition, hits mostly inhibitors; hit rate 0.23% among 390,000; AID 743255; recombinant USP1/UAF1, Ub-Rhodamine cleavage fluorescence; further: on the % scale 0 is the no-effect control and ±100 the full control effect; nearly all actives have a fitted effect of over 60% in size
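High-throughput fluorogenic screen: 1nM USP1/UAF1 complex, Ub-Rho substrate 150nM final, 50mM HEPES pH 7.8 with 0.5mM EDTA, 0.1 mg/ml BSA, 1mM TCEP and 0.01% Tween-20.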
EPAC2 antagonist: antagonists of human EPAC2. Q8WZA2. EPAC2 GEF exchange of Rap1B-BODIPY-GDP, fluorescence. Potency, µM (doses to about 114 µM), without a hit: top-dose activity, negative = inhibition, actives largely listed as inhibitors. hit rate 0.18% among 360,000; further: on the % scale 0 is the no-effect control and ±100 the full control effect; nearly all actives have a fitted effect of over 45% in size
Target sequence (Q8WZA2 whole entry, looked up): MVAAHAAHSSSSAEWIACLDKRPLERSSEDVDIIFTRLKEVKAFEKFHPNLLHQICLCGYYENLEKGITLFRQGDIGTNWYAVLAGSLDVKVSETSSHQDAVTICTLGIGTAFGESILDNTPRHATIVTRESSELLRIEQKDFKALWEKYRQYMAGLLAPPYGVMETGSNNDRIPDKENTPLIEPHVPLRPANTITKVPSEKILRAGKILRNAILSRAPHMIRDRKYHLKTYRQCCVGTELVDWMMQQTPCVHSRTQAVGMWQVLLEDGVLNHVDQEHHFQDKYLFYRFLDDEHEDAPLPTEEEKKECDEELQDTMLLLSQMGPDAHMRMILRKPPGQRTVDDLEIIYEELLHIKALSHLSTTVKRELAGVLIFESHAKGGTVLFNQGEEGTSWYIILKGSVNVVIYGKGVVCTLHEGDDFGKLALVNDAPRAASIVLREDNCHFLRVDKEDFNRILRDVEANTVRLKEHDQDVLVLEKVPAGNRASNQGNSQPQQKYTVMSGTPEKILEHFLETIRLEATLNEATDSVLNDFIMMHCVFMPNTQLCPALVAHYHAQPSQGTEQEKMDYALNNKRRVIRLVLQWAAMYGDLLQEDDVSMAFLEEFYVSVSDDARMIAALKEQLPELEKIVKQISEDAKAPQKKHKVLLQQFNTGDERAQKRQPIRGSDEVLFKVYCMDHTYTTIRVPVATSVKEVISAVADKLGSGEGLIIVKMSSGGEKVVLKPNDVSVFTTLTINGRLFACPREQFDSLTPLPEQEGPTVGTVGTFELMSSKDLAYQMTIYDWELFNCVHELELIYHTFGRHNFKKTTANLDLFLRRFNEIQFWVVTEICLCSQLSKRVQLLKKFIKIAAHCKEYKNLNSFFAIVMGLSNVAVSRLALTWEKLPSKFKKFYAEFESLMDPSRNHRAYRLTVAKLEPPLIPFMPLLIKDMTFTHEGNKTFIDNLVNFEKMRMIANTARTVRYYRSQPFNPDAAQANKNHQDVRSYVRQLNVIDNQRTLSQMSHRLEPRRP
HEK293 tox: cytotoxic in the GLP-1 receptor inverse agonist counter-screen | hit rate 0.13% among 410,000 | AID 624418 | HEK293 cAMP-luciferase reporter cells, luminescence, 24 h | Potency, µM (highest dose often 38.3 µM), without a hit: at the highest dose activity change, negative = inhibition, actives largely listed as inhibitors;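 further: loss of luciferase light is scored as toxicity; on the % scale 0 is the no-effect control and ±100 the full control effect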
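To flag toxic compounds, the library was rerun on cells for 24 hr at 37 deg C and 5% CO2. Viability-linked luminescence was captured 12 min after adding luciferase detection reagent.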
EPAC2 ag: EPAC2 (human) agonism; Q8WZA2; EPAC2 activation, biochemical qHTS; response scale: 100% = 6.5 mM cAMP response; Potency, µM (titrated, usually from 154 µM), for inactives: top-dose activation, most hits filed as activators; hit rate 0.079% among 360,000; AID 720711; further: nearly all actives have a fitted effect of over 50% in size
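EPAC2 (100 nM) mixed with Rap1B loaded with BODIPY-GDP (250 nM) plus 50 uM unlabeled GDP; compounds pinned in, 5 min RT, then read every 5 min for 30 min (ex 480, em 540 nm). Normalized to cAMP control.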
EPAC1 agonist: EPAC1 (human) agonism | O95398 | EPAC1 agonist qHTS, biochemical assay; response scale: 100% = response to 6.5 mM cAMP | Potency, µM (titrated, usually from 154 µM), inactives show top-dose activation, hits mostly activators | hit rate 0.073% among 360,000; further: nearly all actives have a fitted effect of over 60% in size
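Normalized to 6.5 mM cAMP, activity reflects EPAC1-catalysed release of BODIPY-GDP from Rap1B, followed kinetically over 30 min at 480 nm excitation, 540 nm emission. Reaction contained 100 nM EPAC1, 250 nM Rap1B-BODIPY-GDP, 50 uM GDP.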
EPAC1 antag: antagonists of human EPAC1; O95398; EPAC1 GEF assay, Rap1b-BODIPY-GDP exchange fluorescence; Potency, µM (titrated, usually from 115 µM), for the others: at the top dose activity change, negative = inhibition, actives largely listed as inhibitors; hit rate 0.14% among 360,000;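 further: plate controls were vehicle for no effect and positive control for full effect; nearly all actives have a fitted effect of over 50% in size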
Numbers without * were called inactive. The call rests on the fitted dose curve; in most records, active means well fitted curve in the direction sought with a large enough effect; inconclusive means small, poorly fitted or top-dose-only effect, or another doubt; inactive means no such curve, though single readings can be large; an effect the other way counts as inactive or inconclusive. Potency means the concentration at half of the fitted maximal effect.

What do the screens show for `O=C(COc1ccc(F)cc1)Nc1ccccc1OCc1cc(=O)n2ccccc2n1`?
USP1-UAF1 inh: inconclusive; HEK293 tox: -10%

What do the screens show for `CCCCCCc1cc2cc(S(=O)(=O)c3ccc(F)cc3)c(=O)oc2cc1O`?
USP1-UAF1 inh: -5%; EPAC2 antagonist: 9%; HEK293 tox: 281%; EPAC2 ag: -10%; EPAC1 agonist: -8%; EPAC1 antag: 12%

What do the screens show for `CC(C)CC1=NN2C(=N)/C(=C\c3coc4ccccc4c3=O)C(=O)N=C2S1`?
USP1-UAF1 inh: 28µM*; EPAC2 antagonist: 159%; HEK293 tox: 2%; EPAC2 ag: 63µM*; EPAC1 agonist: 63µM*; EPAC1 antag: 97%

What do the screens show for `CCCc1nc2c(=O)n(C)c(=O)nc-2n(C)n1`?
USP1-UAF1 inh: 0.1µM*; EPAC2 antagonist: inconclusive; HEK293 tox: inconclusive; EPAC2 ag: 24%; EPAC1 agonist: 2%; EPAC1 antag: inconclusive

Results for Cc1ccccc1-c1nc(CNC(=O)NC2CCCCC2)c(C)o1 ?
USP1-UAF1 inh: -12%; HEK293 tox: 6%

Results for O=C1C(=O)c2c(ccc3ccccc23)-c2ccccc21 ?
USP1-UAF1 inh: 4µM*; EPAC2 antagonist: -29%; HEK293 tox: inconclusive; EPAC2 ag: 4%; EPAC1 agonist: 17%; EPAC1 antag: -24%

How did O=C1C(SCCO)=C(SCCO)C(=O)c2ccccc21 do in these assays?
USP1-UAF1 inh: 6.3µM*; EPAC2 antagonist: 4%; HEK293 tox: 120%; EPAC2 ag: 6%; EPAC1 agonist: -3%; EPAC1 antag: inconclusive

What do the screens show for `CCn1c2ccccc2c2cc(NC(=O)c3cc(OC)cc(OC)c3)ccc21`?
USP1-UAF1 inh: -9%; EPAC2 antagonist: -1%; HEK293 tox: inconclusive; EPAC2 ag: 14%; EPAC1 agonist: 10%; EPAC1 antag: 4%

Results for COc1ccccc1N1CCN(c2ccc3c(c2)S(=O)(=O)c2cccc(C(=O)NCc4ccc(F)cc4)c2C3=O)CC1 ?
USP1-UAF1 inh: -2%; EPAC2 antagonist: -11%; HEK293 tox: 3%; EPAC2 ag: 0%; EPAC1 agonist: 6%; EPAC1 antag: -8%

What do the screens show for `Cn1c2nc(=O)n(-c3ccccc3)c(=O)c-2nc2c1CCCC2`?
USP1-UAF1 inh: 14µM*; EPAC2 antagonist: 38%; HEK293 tox: 125%; EPAC2 ag: 12%; EPAC1 agonist: inconclusive; EPAC1 antag: -12%

Results for CN(C)c1ccc(CNC(=O)c2ccc3c(c2)N(C)C(=O)C2CCCCN32)cc1 (centres undefined) ?
USP1-UAF1 inh: -29%; HEK293 tox: -6%

Results for COc1cc(/C=C2\SC(=O)N(CC(=O)Nc3cccc(C)c3)C2=O)cc([N+](=O)[O-])c1O ?
USP1-UAF1 inh: -26%; EPAC2 antagonist: 50µM*; HEK293 tox: 10%; EPAC2 ag: -15%; EPAC1 agonist: 7%; EPAC1 antag: inconclusive

Results for COc1ccc(-n2nc(C(=O)N(C)c3cc(Cl)ccc3OC)c3c4ccccc4n(C)c3c2=O)cc1 ?
USP1-UAF1 inh: inconclusive; HEK293 tox: -10%

How did Fc1ccc(C(Nc2ccccn2)c2c[nH]c3ccccc23)cc1 (centres undefined) do in these assays?
USP1-UAF1 inh: -12%; EPAC2 antagonist: 45µM*; HEK293 tox: 2%; EPAC2 ag: 2%; EPAC1 agonist: 10%; EPAC1 antag: -15%

What do the screens show for `CCN(CC)c1ccc(/C=C2/C(=O)c3ccc(C(=O)O)cc3C2=O)cc1`?
USP1-UAF1 inh: 13µM*; EPAC2 antagonist: inconclusive; HEK293 tox: -24%; EPAC2 ag: 9%; EPAC1 agonist: 6%; EPAC1 antag: inconclusive

How did CC(=O)OCc1cnc(C)c2oc(=O)c(C(=O)Nc3ccc(F)cc3C)cc12 do in these assays?
USP1-UAF1 inh: -20%; HEK293 tox: 14%

How did CCOc1cccc(CNc2ccc(O)cc2)c1OCc1ccc(Cl)cc1Cl do in these assays?
USP1-UAF1 inh: 32µM*; EPAC2 antagonist: inconclusive; HEK293 tox: -31%; EPAC2 ag: -7%; EPAC1 agonist: 13%; EPAC1 antag: 50µM*

How did COc1ccccc1C(=O)NNC(=O)CCCN1C(=O)/C(=C/c2cccs2)SC1=S do in these assays?
USP1-UAF1 inh: -29%; EPAC2 antagonist: 15%; HEK293 tox: -17%; EPAC2 ag: 100µM*; EPAC1 agonist: 2%; EPAC1 antag: 7%

Results for CCOC(=O)C1=C(c2ccccc2)N=c2sc(=Cc3cc(OC)c(OC)c(OC)c3)c(=O)n2C1c1cccs1 (centres undefined) ?
EPAC2 antagonist: 6%; HEK293 tox: 25%; EPAC2 ag: 1%; EPAC1 agonist: -3%; EPAC1 antag: -4%

What do the screens show for `O=C(CSc1nnc(SCc2ccc(Cl)cc2)s1)N/N=C/c1ccc(C(=O)O)cc1`?
USP1-UAF1 inh: -18%; EPAC2 antagonist: 45µM*; HEK293 tox: -11%; EPAC2 ag: -4%; EPAC1 agonist: 2%; EPAC1 antag: 8%

How did O=C(NC(=S)N1CCc2ccccc21)c1ccccc1 do in these assays?
USP1-UAF1 inh: -7%; EPAC2 antagonist: 7%; HEK293 tox: 4µM*; EPAC2 ag: 13%; EPAC1 agonist: 0%; EPAC1 antag: -8%

Results for N#C/C(=C\c1cc(Br)c(O)c(Br)c1)c1nc2ccccc2c(=O)[nH]1 ?
USP1-UAF1 inh: 28µM*; HEK293 tox: 13%

What do the screens show for `CCC(COC)Oc1cc(NCc2ccccc2)c2ncn(C(C)C)c2c1` (centres undefined)?
USP1-UAF1 inh: 13µM*; EPAC2 antagonist: 8%; HEK293 tox: 14%; EPAC2 ag: 8%; EPAC1 agonist: -20%; EPAC1 antag: inconclusive

What do the screens show for `CCOc1ccc(CCNC(=O)C2CCCN(S(=O)(=O)N(C)c3ccc(F)cc3)C2)cc1` (centres undefined)?
USP1-UAF1 inh: -16%; HEK293 tox: 2%

Results for O=C(c1ccc2c(c1)OCO2)N1CCC2(CC1)Oc1ccc(Cl)cc1C(=O)C21CC(c2ccccc2)=NO1 (centres undefined) ?
USP1-UAF1 inh: -1%; EPAC2 antagonist: 7%; HEK293 tox: 4.5µM*; EPAC2 ag: 1%; EPAC1 agonist: -4%; EPAC1 antag: -17%

What do the screens show for `O=C(NCCO)c1ccc2nc(-c3ccco3)c(-c3ccco3)nc2c1`?
USP1-UAF1 inh: 32µM*; EPAC2 antagonist: 2%; HEK293 tox: 115%; EPAC2 ag: -3%; EPAC1 agonist: -1%; EPAC1 antag: inconclusive
